Consider 40 compounds from PubChem BioAssay (Tox21).

Records with an inconclusive call do not appear. Where a call stands in place of a potency, no number is given. Unmarked numbers belong to inactive results. Calls of active or inactive are those of the source. The call rests on the fitted dose curve; in most records, active means well fitted cell-killing curve with a large enough effect in the repeat runs; inconclusive means weak or mixed curves; inactive means flat fitted curve, though single readings scatter.

A short description of the experiment: qHTS RealTime-Glo MT Cell Viability Assay in HepG2 cells - 16 hour (AID 1224885). Further: nearly all actives have a fitted effect of over 50% in size. As to conditions: RealTime-Glo luminescence; series mostly up to 76.8 µM. The text has this: U.S. Tox21 Program National Center for Advancing Translational Sciences [NCATS] NIH Chemical Genomics Center [NCGC] U.S. Environmental Protection Agency [EPA] National Institutes of Environmental Health Sciences [NIEHS] National Toxicology Program [NTP] U.S. Food and Drug Administration [FDA] Tox21 Assay Overview: Measure of cell viability is critical in the cell-base assay. Analysis of cell viability is necessary for the characterization of cell responses to cytotoxic drugs and environmental stress. A RealTime-Glo MT Cell Viability Assay to monitor cell viability in real time of continues cell culture during 40 hours of compound treatment was used to screen Tox21 10K library compounds in HepG2 cells. The RealTime-Glo MT Cell Viability Assay is a nonlytic, homogeneous, bioluminescent method to measure cell viability in real time using a simple, plate-based method. The assay involves adding NanoLuc luciferase and a cell-permeant prosubstrate to cells in culture. Viable cells reduce the proprietary prosubstrate to generate a substrate for NanoLuc luciferase. This substrate diffuses from cells into the surrounding culture medium, where it is rapidly used by the NanoLuc Enzyme to produce a luminescent signal. The signal correlates with the number of viable cells, making the assay well suited for cytotoxicity studies.
Tox21 Assay Protocol Summary: The mixture of HepG2 cell suspension and reagents were dispensed at 600cells/6 ul/well in 1536-well tissue culture treated black solid bottom plates using a Multidrop dispenser. After the assay plates were incubated at a 37 C/5% CO2 incubator for 5 hours, 23 nL of compounds dissolved in DMSO, positive and negative controls was transferred to the assay plate by a pintool work station. The plates were incubated at 37 C for 40 hours. The luminescence intensity were measured at 0h, 8h, 16h, 24h, 32h and 40h time points using ViewLux plate reader during compound treatment.
With `CC#Cc1cc(C)nc(Nc2ccccc2)n1`, the Potency result was “inactive”.

For the compound `CCNc1nc(NCC)nc(SC)n1`, the Potency result was “inactive”.

`CCOC(=O)NC(C)(C)Cc1ccc(Cl)cc1`: the Potency entry is “inactive”.

Regarding `O=S1(=O)OCCO1`, the Potency result is “inactive”.

As to `CCN[C@@H](C)Cc1ccccc1`, the Potency entry was “inactive”.

In the case of `CCNP(=S)(OC)O/C(C)=C/C(=O)OC(C)C` (stereo not given), the Potency result was “inactive”.

Regarding `O=CCCl`, the Potency entry was “inactive”.

`O=C(Cl)c1ccccc1`: the Potency entry is “inactive”.

As to `C/C(=N\NC(=O)Nc1cc(F)cc(F)c1)c1ncccc1C(=O)O`, the Potency entry was “inactive”.

Take `Clc1nc(Cl)nc(Nc2ccccc2Cl)n1`: the Potency entry is “inactive”.

Turning to `C=CC1(C)OC(=O)N(c2cc(Cl)cc(Cl)c2)C1=O` (stereo not given), the Potency result was “inactive”.

As to `C[N+]1(C)CCCCC1`, the Potency result was “inactive”.

Consider `CCCOC(=O)Cc1ccc(OCC(=O)N(CC)CC)c(OC)c1`, for which the Potency result was “inactive”.

For `Cc1ccc2c(c1)C1CN(C)CCC1N2` (stereo not given), the activity change, negative = cytotoxic is -6.11% [at 15.8 µM].

In the case of `C=C1CC[C@@]2(O)[C@H]3Cc4ccc(O)c5c4[C@@]2(CCN3CC2CC2)[C@H]1O5`, the Potency entry is “inactive”.

`Cl/C=C/CCl`: the Potency entry is “inactive”.

As to `N#CN=C1SCCN1Cc1ccc(Cl)nc1`, the Potency entry is “inactive”.

For `NC(=O)CS(=O)C(c1ccccc1)c1ccccc1` (stereo not given), the Potency result was “inactive”.

As for `CC[C@@H](CO)NC(=O)[C@@H]1C=C2c3cccc4c3c(cn4C)C[C@H]2N(C)C1`, the Potency result was “inactive”.

With `CN(CCO)CCO`, the Potency entry was “inactive”.

In the case of `CCN(CCO)CCn1c(Cc2ccccc2)nc2c1c(=O)n(C)c(=O)n2C`, the Potency entry is “inactive”.

In the case of `CCC(C(N)=O)N1CCCC1=O` (stereo not given), the Potency entry is “inactive”.

Take `O=C(Cl)CCl`: the Potency result is “inactive”.

With `O=P(O)(O)CN(CP(=O)(O)O)CP(=O)(O)O`, the Potency entry is “inactive”.

As to `CCCCCCC(=O)CCCCCC/C=C/C[C@@H](O)[C@H](O)[C@@](N)(CO)C(=O)O`, the activity change, negative = cytotoxic is 1.68% [at 15.8 µM].

Consider `CC(C)(O)C(Cl)(Cl)Cl`, for which the Potency entry was “inactive”.

Regarding `O=c1[nH]oc2c1CCNC2`, the Potency entry is “inactive”.

Regarding `ClC(Cl)(Cl)Cl`, the Potency result was “inactive”.

For the compound `CCC(CC)(CNC(=O)CCCO)c1cccc(OC)c1`, the Potency result was “inactive”.

With `CCc1cc(OC)c(C[C@H](C)N)cc1OC`, the Potency result is “inactive”.

Consider `CC(=NC#N)N(C)Cc1ccc(Cl)nc1`, for which the Potency entry is “inactive”.

On to `CCOc1cc(OP(=S)(OC)OC)nc(CC)n1`, for which the Potency result is “inactive”.

With `COc1cc(CCN)cc(OC)c1OC`, the Potency result is “inactive”.

Take `COC(=O)[C@@H](N)CCCN/C(N)=N/[N+](=O)[O-]`: the Potency result is “inactive”.

`Oc1ccc(Cc2ccc(O)cc2)cc1`: the Potency result was “inactive”.

Regarding `CCOC(=O)N(C)N=O`, the Potency entry is “inactive”.

For `NNCc1ccccc1`, the Potency result was “inactive”.

As to `CC(C)[N+](C)(CCC(C(N)=O)(c1ccccc1)c1ccccc1)C(C)C`, the Potency entry is “inactive”.

In the case of `CCC1(c2ccccc2)C(=O)N(COC)C(=O)N(COC)C1=O`, the Potency result is “inactive”.

`CNC(=O)Oc1cc(C)c(N(C)C)c(C)c1`: the Potency result is “inactive”.
